Experimental data from PubChem BioAssay (NCI).
Values joined by “and” are separate entries in the source; they are usually repeats but may differ in a detail not shown here. Identical values can stand only once. About 83,000 compounds went through this panel and 20% of them were active in at least one assay; those are over-represented in the sample as a whole.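 Treatment: one concentration, 48 hours, 96-well format. Scoring: percent growth, with anything below 10 considered active.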 Active and inactive are the calls of the source.

The molecules below were run on MDA-MB-468 breast (assay: NCI-60 one-dose screen, 48 h (100 = growth as untreated, 0 = no growth, -100 = all killed)). Conditions: 10 µM unless noted.

Row | Compound | growth
1 | C[C@]12CCc3sc(Nc4ccc(F)cc4F)nc3C1=CC[C@@H]1[C@@H]2CC[C@]2(C)C(=O)CC[C@@H]12 | 23.3% (inactive)
2 | ClCCN(CCCl)C(c1ccccc1)c1ccc(Cl)cc1 (stereo not given) | 35.1% (inactive)
3 | S=P(NC1CCCCC1)(N1CC1)N1CC1 | 103% (inactive)
4 | C[C@@H]1C[C@@H]([C@H](O)CC2CC(=O)NC(=O)C2)C(=O)[C@@H](C)C1 | 9.5% (active)
5 | c1ccc([As]=[As]c2ccccc2)cc1 (stereo not given) | -55.7% (active)
6 | O=C(NCCCN1CC1)Nc1cccc2ccccc12 | 103% (inactive) and 90.7% (inactive)
7 | CC1(C)N=C(N)N=C(N)N1c1ccc(CCCCc2ccc(Cl)c(S(=O)(=O)F)c2)c(Cl)c1 | 6.7% (active)
8 | CC12CCC3C(CCC4Cc5[nH]c6ccccc6c5CC43C)C1CCC2O (stereo not given) | 29.3% (inactive)
9 | CC1=CC(=O)CCC12CCOC2=O (stereo not given) | 105% (inactive)
10 | C=COC(=O)CCN1CC1 | 108% (inactive)
11 | COc1cccc2c1c(C(=O)C(=O)Nc1ccn[nH]1)cn2Cc1ccc(F)cc1 | 43.3% (inactive)
12 | CNC(C)Cc1ccccc1 (stereo not given) (tested in a mixture with another compound) | 91.3% (inactive)
13 | O=C(Nc1ccncc1F)c1cn(CC2CC2)c2ccccc12 | 107% (inactive)
14 | NC1CCc2cc(O)c(O)cc2C1 (stereo not given) | 66% (inactive)
15 | CC[C@@H](C)/C=C(C)/C=C/C(=O)c1c(O)c(-c2ccc(O)cc2)cn(O)c1=O | -25% (active)
16 | O=C(NC(Cl)=C(Cl)Cl)P(=O)(c1ccccc1)c1ccccc1 | 101% (inactive)
17 | CC1=C2[C@@H](CC1)[C@]1(C)O[C@@](C(C)C)(C[C@H]1O)[C@H]2OC(=O)C1CC1c1ccccc1 (stereo not given in full) | 94.6% (inactive)
18 | NC(=O)Oc1cc(OC(N)=O)cc(N(CCCl)CCCl)c1 | 29.9% (inactive)
19 | CC(=O)Nc1ccc(Cc2ccc(NC(C)=O)cc2)cc1 | 95.6% (inactive)
20 | C/C(=C\C(=O)O[C@H]1[C@@H]2[C@H](C)CC[C@H]2[C@]2(C)O[C@@]1(C1CCCCC1)C[C@H]2OC(=O)CO)c1ccccc1 | 28% (inactive)

Row | Compound | growth
21 | CCCC[C@H](NC(=O)[C@H]1CCCN1C)C(=O)N(C)[C@H](C[C@@H](OC(C)=O)c1nc(C(=O)N[C@@H](Cc2ccccc2)C[C@H](C)C(=O)OCC)cs1)C(C)C | 7.04% (active)
22 | Cc1ccc2oc(=O)c3c(c2c1)OC(N)=C(C#N)C3c1ccco1 (stereo not given) | 91.4% (inactive)
23 | CCCCOC(=O)c1ccccc1C(=O)O.CCCCOC(=O)c1ccccc1C(=O)O.[Cu+2] | 103% (inactive)
24 | COc1ccc(/C=C\c2cc(OC)c(OC)c(OC)c2)cc1OCC(=O)Nc1nc2ccc(OC(F)(F)F)cc2s1 | -22.1% (active)
25 | O=c1[nH]c2ccc([N+](=O)[O-])cc2c(=O)o1 | 108% (inactive)
26 | CC[C@H](C)[C@H](NC(=O)[C@H]1CCCCN1C)C(=O)N(C)[C@H](C[C@@H](OC(C)=O)c1nc(C(=O)NC23CC(C(=O)OC)(C2)C3)cs1)C(C)C | 4.52% (active)
27 | N#CC(C#N)=Cc1ccc2ccccc2c1 | 105% (inactive)
28 | CC(N)Cc1ccc(O)cc1 (stereo not given) | 107% (inactive)
29 | COc1ccc2c(c1)NC1=C(C(=O)OC1)C2c1cc(OC)c(OC)c(OC)c1 (stereo not given) | -16.3% (active)
30 | O=[As](O)(O)c1ccccc1[As](=O)(O)O | 99.7% (inactive)
31 | CC1=C[C@H]2O[C@@H]3C[C@H]4OC(=O)/C=C\C=C\[C@H]([C@@H](C)O)OCC/C(C)=C/C(=O)OC[C@@]2(CC1)[C@]4(C)[C@]31CO1 | -63.8% (active)
32 | COc1cc([N+](=O)[O-])c2nc(C)ccc2c1[N+](=O)[O-] | -9.11% (active)
33 | C[CH2][Sn]([CH2]C)([CH2]C)[NH]S(=O)(=O)c1ccc(C)cc1 | 114% (inactive)
34 | CC(C)OC(=S)[S-].[Au+].c1ccc([PH+](c2ccccc2)c2ccccc2)cc1 | -32.3% (active)
35 | Clc1ccc(COC(Cn2ccnc2)c2ccc(Cl)cc2Cl)cc1 (stereo not given) | 39.7% (inactive)
36 | C=NCC#N | 105% (inactive) and 108% (inactive)
37 | Cc1nc2ccccc2c(=O)n1-c1ccccc1F | 105% (inactive)
38 | Clc1cc(N2CC2)nc(N2CC2)n1 | 9.71% (active)
39 | COc1ccc2c(c1)c(-c1nc(-c3c[nH]c4ncccc34)cs1)cn2CCCCN1CCOCC1 | 39.3% (inactive)
40 | Cc1c2cc(Cl)c3ccccc3c2c[n+]2ccccc12 | -71.5% (active)
